The campaign covered roughly 16,000 compounds. About 4,000 (25%) were called active. Not shown: some 26% with an inconclusive outcome. Not all results are given here. Values without a mark were called inactive. Calls follow the shape of the dose curve; as a rule, active = well fitted curve in the direction sought with a large enough effect; inconclusive = small, poorly fitted or top-dose-only effect, or effect the other way; inactive = no such curve, though single readings can be large or run the other way.
Molecular target: Cytochrome P450 2C9 (Homo sapiens) (UniProt P11712)
Sequence (P11712 whole entry, looked up): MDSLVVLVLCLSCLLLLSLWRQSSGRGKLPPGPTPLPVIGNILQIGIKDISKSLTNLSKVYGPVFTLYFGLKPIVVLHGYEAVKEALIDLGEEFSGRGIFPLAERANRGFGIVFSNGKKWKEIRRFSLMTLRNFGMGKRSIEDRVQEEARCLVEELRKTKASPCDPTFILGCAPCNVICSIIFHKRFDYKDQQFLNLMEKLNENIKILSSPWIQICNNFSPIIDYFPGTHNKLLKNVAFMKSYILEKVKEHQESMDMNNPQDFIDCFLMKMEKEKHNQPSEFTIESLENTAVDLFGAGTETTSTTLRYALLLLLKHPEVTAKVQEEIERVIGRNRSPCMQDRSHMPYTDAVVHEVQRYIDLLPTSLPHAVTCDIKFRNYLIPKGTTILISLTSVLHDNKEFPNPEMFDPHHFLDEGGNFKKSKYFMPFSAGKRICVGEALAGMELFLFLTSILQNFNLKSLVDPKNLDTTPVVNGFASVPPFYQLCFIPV
Test: Cytochrome panel assay with activity outcomes
Conditions: recombinant CYP, pro-luciferin dealkylation, luminescence, p450-cyp2c9; series mostly up to 57.1 µM; activity, negative = inhibition: at the top concentration
% is scaled to controls: 0 for no effect and ±100 for the full control effect.

SMILES	activity, negative = inhibition	AC50
O=C(Nc1ccccc1N1CCN(C(=O)c2ccc(Cl)cc2)CC1)c1cc(Br)ccc1Cl	–	3.98 µM (active)
COC(=O)CSC(C(=O)Nc1ccc(C)c(C)c1)c1ccccc1 (centres undefined)	–	1.78 µM (active)
OCCNc1ncnc2c1ncn2[C@@H]1O[C@@H](CO)[C@H](O)[C@@H]1O	8.16% [at 11.4 µM]	–
CCNc1ncc2nc(C)c(=O)n(Cc3cccc(OC)c3)c2n1	–	15.8 µM (active)
O=C(O)c1cc2cc(Cc3cccnc3)ccc2o1	0.178%	–
Cn1cccc1C(=O)N1CCC[C@@]2(CCN(c3ccncc3)C2)C1	-3.72%	–
O=C1N=C2SCCN2/C1=C\c1c(Cl)cccc1Cl	–	15.8 µM (active)
CS(=O)(=O)Nc1cccc(-c2cncnc2Nc2ccccc2)c1	-11.4% [at 2.29 µM]	–
Cc1ccc(Oc2ncc(CN3CCOCC3)s2)cc1	-12.5%	–
CC1(C)Cc2c(sc3nc(SCC(=O)NCc4ccccc4)n(-c4ccccc4)c(=O)c23)CS1	–	6.31 µM (active)
Cc1ccccc1-c1cncnc1Nc1ccccc1	-13.5% [at 2.29 µM]	–
COc1ccc(NC(=O)N2CC3(CCN(C(=O)c4csnn4)CC3)C2)cc1	9.55%	–
CC(C)=CCC/C(C)=C/CO/N=C1/C[C@@H](O)[C@@H](O)[C@@H]2[C@@H]3C(=O)N(C4CCCCC4)C(=O)[C@H]3CC[C@H]12	-5.92% [at 11.4 µM]	–
O=C(CSc1nc2nc(-c3cccs3)cc(C(F)(F)F)c2c(=O)[nH]1)NCc1ccco1	–	0.631 µM (active)
c1cncc(CNc2ncnc3ccc(-c4ccoc4)cc23)c1	0.357% [at 2.29 µM]	–
COc1ccc(O[C@H]2C=C[C@@H](c3ccccc3)O[C@H]2COC(=O)CC/C(C)=N\OC[C@@H](O)[C@H]2O[C@H]3OC(C)(C)O[C@H]3[C@@H]2O)cc1	–	1.58 µM (active)
CCOc1cc(-c2noc(N)c2C#N)cc(OCC)c1OCC	–	7.94 µM (active)
CCc1ccc(C(C(=O)NCc2ccc(OC)cc2)N(CCOC)C(=O)Cc2cccs2)cc1 (centres undefined)	–	10 µM (active)
O=C(N/N=C/c1ccco1)/C(=C/c1cccc([N+](=O)[O-])c1)NC(=O)c1ccccc1	-23.4%	–
CCCCn1cnc2c(cnn2-c2ccc(F)cc2)c1=O	–	11.2 µM (active)
CS(=O)(=O)c1nc2ccccc2n1Cc1ccccc1	-24.8%	–
O=C(O)C/C(=C\c1ccco1)C(=O)O	4.79% [at 11.4 µM]	–
CCOC(=O)c1cnc(-c2ccccc2)nc1Oc1ccc(Cl)cc1	4.41%	–
O=C(Nc1ccccc1)N1CCCC2(CCN(S(=O)(=O)c3ccccc3)CC2)C1	–	10 µM (active)
Cc1cccc(-c2c3c(=O)n(C)c(=O)n(C)c3cn2C2CCCCC2)c1	–	10 µM (active)
COc1ccccc1-c1cc(NCc2cccc(C)c2)ncn1	0.571% [at 2.29 µM]	–
N#CCCn1c(=O)c(-c2ccc(F)cc2)nc2cnc(N3CCOCC3)nc21	17.5%	–

SMILES	activity, negative = inhibition	AC50
CCCCC(C=O)NC(=O)C(CC(C)C)NC(=O)OCc1ccccc1 (centres undefined)	-10.4%	–
CCC(C)NC(=O)c1cnn2c(C)c3c(nc12)CCCC3 (centres undefined)	-19.6%	–
CSc1nc(C)cc(Nc2ccc(O)c(CN3CCOCC3)c2)n1	-8.69% [at 11.4 µM]	–
Nc1cc(C(=O)O)[nH]c(=O)n1	7.9% [at 11.4 µM]	–
O=C(CCCn1c(=S)[nH]c2ccc(Br)cc2c1=O)N1CCN(c2ccccn2)CC1	–	3.16 µM (active)
Cc1cc(C)n(-c2ccc(F)cc2)c(=O)c1C(=O)O	-2.88%	–
O=c1c(O)c(-c2ccc(O)c(O)c2)oc2cc(O)cc(O)c12	-0.213%	–
Cc1ccc(CC(=O)N2CC(C)OC(C)C2)cc1 (centres undefined)	6.48%	–
COC(=O)N1CCC2(CCN(Cc3ccccc3OC)CC2)CC1	11.3%	–
C/C(=N\OC(=O)c1ccc(F)cc1)c1nccs1	-20.9%	–
Nc1nc2n[nH]nc2c(=O)[nH]1	-12.4% [at 25.6 µM]	–
CC1(C)Cc2c(sc3nc(-c4ccccc4)n(N)c(=O)c23)CO1	–	12.6 µM (active)
O=C(O)[C@@H]1CCCNC1	16.7% [at 25.6 µM]	–
CNC(=S)Nc1ccc2nc(C)c(C)nc2c1	-19.6%	–
CN(Cc1ccco1)c1ccnc(-c2ccoc2)n1	27.8% [at 2.29 µM]	–
O=C(O)CSc1ccn(Cc2ccccc2)c1	-1.85% [at 11.4 µM]	–
C#CCN1C(C)=C(C(=O)OC)[C@@H](c2cccc([N+](=O)[O-])c2)C(C(=O)OCC)=C1C	–	0.316 µM (active)
COC(=O)CNC(=O)CN1C(=O)N(c2ccc(Cl)cc2)C(N(O)C(=O)Nc2ccc(Cl)cc2)C1(C)C (centres undefined)	–	14.1 µM (active)
CCOc1nc(N=C(N)N)nc2c(C)cccc12	-3.81%	–
CCn1c(CCNC(=O)c2ccc(Cl)cc2Cl)n[nH]c1=S	0.368%	–
COc1ccccc1-c1cncnc1NCc1cnc(C)cn1	14.1% [at 2.29 µM]	–
NC(=O)Nn1c(CCC(=O)O)ccc1-c1ccc(F)cc1	-5.74%	–
COc1ccc(C(=O)NNC(=S)NC(=O)c2ccco2)cc1	–	7.08 µM (active)
CS(=O)(=O)c1cnc2c(-c3ccc(F)cc3)cnn2c1N	-18.8%	–
Fc1ccc(-c2cn3cc(C(F)(F)F)cc(Cl)c3n2)cc1	–	4.47 µM (active)
COc1ncc2ncc(=O)n(C)c2n1	14.6%	–
Cc1c(/N=C/c2ccco2)n(Cc2ccccc2)c2ccccc12	–	14.1 µM (active)
